# PubChem BioAssay (Tox21)
# “And” between values parts separate entries of the source, which are not always exact repeats. Identical values can stand only once. Records with an inconclusive call do not appear. Entries that show only a call come without a potency. The source made the active and inactive calls. Unless noted, the call rests on the fitted dose curve; in most records, active means well fitted curve in the direction sought with a large enough effect in the repeat runs; inconclusive means weak or mixed curves; inactive means no such curve, though single readings can be large; an effect the other way counts as inactive or inconclusive.
# Columns and labels:
# [1] = target: Peroxisome proliferator-activated receptor delta (Homo sapiens) (UniProt Q03181); assay: qHTS assay to identify small molecule agonists of the peroxisome proliferator-activated receptor delta (PPARd) signaling pathway (AID 743212; calls by dose curve)
# Sequence of Peroxisome proliferator-activated receptor delta (Homo sapiens) (Q03181 whole entry, looked up): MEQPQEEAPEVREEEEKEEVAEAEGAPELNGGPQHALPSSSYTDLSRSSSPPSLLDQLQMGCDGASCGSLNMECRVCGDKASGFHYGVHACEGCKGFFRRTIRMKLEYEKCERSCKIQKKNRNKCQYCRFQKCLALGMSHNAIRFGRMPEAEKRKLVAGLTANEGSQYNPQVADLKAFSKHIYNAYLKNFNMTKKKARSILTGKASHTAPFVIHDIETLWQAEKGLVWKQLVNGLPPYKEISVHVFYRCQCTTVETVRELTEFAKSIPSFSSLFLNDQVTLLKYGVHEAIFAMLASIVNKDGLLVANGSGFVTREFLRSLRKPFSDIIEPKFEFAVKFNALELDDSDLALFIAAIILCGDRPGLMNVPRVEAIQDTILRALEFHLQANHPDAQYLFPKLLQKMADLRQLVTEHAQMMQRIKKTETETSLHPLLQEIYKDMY
# Summary of the method: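 Steps: seed PPARd-bla HEK293H cells; incubate 5 h, 37 C, 5% CO2; add compounds in DMSO; incubate, 37 C; add LiveBLAzer B/G FRET substrate; hold 2 h at room temperature; measure fluorescence.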
# [2] = qHTS assay to identify small molecule antagonists of the peroxisome proliferator-activated receptor delta (PPARd) signaling pathway - cell viability counter screen (AID 743213); further: nearly all actives have a fitted effect of over 50% in size; further: potency means the concentration at half of the fitted maximal effect
# Summary of the method: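 HEK293H PPARd UAS-bla cells, 5 h pre-incubation, compound + L165041 300 nM final, 17 h 37 C; B/G FRET substrate 2 h RT; then CellTiter-Glo 30 min RT, luminescence.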
# [3] = qHTS assay to identify small molecule agonists of the farnesoid-X-receptor (FXR) signaling pathway - cell viability counter screen (AID 743218); further: nearly all actives have a fitted effect of over 45% in size; further: potency means the concentration at half of the fitted maximal effect
# Summary of the method: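 Luminescence from CellTiter-Glo, read after 30 min at RT, reports viability of GeneBLAzer FXR-UAS-bla HEK 293T cells treated 16 h with compounds in the wells used for the beta-lactamase reporter.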
# [4] = qHTS assay to identify small molecule antagonists of the farnesoid-X-receptor (FXR) signaling pathway - cell viability counter screen (AID 743221; active means well fitted cell-killing curve with a large enough effect in the repeat runs, not every such curve was filed as active; further: nearly all actives have a fitted effect of over 50% in size; further: potency means the concentration at half of the fitted maximal effect)
# Summary of the method: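 Multiplexed counter screen: viability of FXR-bla HEK 293T cells under agonist stimulation by chenodeoxycholic acid (50 uM, final) and test compound for 16 h at 37 C, measured by CellTiter-Glo luminescence in the reporter wells.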
# [5] = qHTS assay to identify small molecule agonists of the vitamin D receptor (VDR) signaling pathway - cell viability counter screen (AID 743224); further: nearly all actives have a fitted effect of over 50% in size; further: potency means the concentration at half of the fitted maximal effect
# Summary of the method: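 Cytotoxicity counter screen: VDR-bla cells, 16 h compound exposure at 37C, 5% CO2; CellTiter-Glo luminescence, 30 min RT, same wells as bla read.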
# [6] = qHTS assay to identify small molecule antagonists of the vitamin D receptor (VDR) signaling pathway - cell viability counter screen (AID 743225); further: nearly all actives have a fitted effect of over 50% in size; further: potency means the concentration at half of the fitted maximal effect
# Summary of the method: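 HEK293T VDR-bla; cpd + 1a,25-(OH)2D3 3 nM final, 16 h 37C/5% CO2; B/G FRET substrate 2 h RT; then CellTiter-Glo 30 min RT, luminescence.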
# [7] = qHTS assay to identify small molecule agonists of the endoplasmic reticulum stress response signaling pathway (AID 1159516; active means well fitted activation curve with a large enough effect in the signal ratio in the repeat runs, not every such curve was filed as active; the % refers to the signal ratio)
# Summary of the method: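 HeLa ESRE-bla reporter line; cpd 5 h, 37 C/5% CO2; LiveBLAzer B/G FRET substrate 2 h RT; ex 405, em 460/530 nm.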
# [8] = qHTS assay to identify small molecule agonists of the AP-1 signaling pathway - cell viability counter screen (AID 1159525; calls by dose curve; further: nearly all actives have a fitted effect of over 55% in size; further: potency means the concentration at half of the fitted maximal effect)
# Summary of the method: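 Intracellular ATP by Cell Titer Glo luminescence (30 min, RT) in the same ME-180 AP-1-bla wells after the 5 h compound exposure at 37 °C. Normalised to tetra n-octyl ammonium bromide and DMSO controls.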
# [9] = qHTS assay to identify small molecule agonists of the AP-1 signaling pathway (AID 1159526; calls by dose curve)
# [10] = qHTS assay to identify small molecule agonists of the RXR signaling pathway - cell viability counter screen (AID 1159529); further: nearly all actives have a fitted effect of over 50% in size; further: potency means the concentration at half of the fitted maximal effect
# Summary of the method: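 Steps: seed RXR-alpha-UAS-bla HEK 293T cells in assay medium containing 2% charcoal-stripped FBS; incubate 5 hr; add compounds in DMSO; incubate 16 hr at 37 C; after the bla read, add CellTiter-Glo and read luminescence at 30 min.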
# [11] = qHTS assay to identify small molecule agonists of the endoplasmic reticulum stress response signaling pathway - cell viability counter screen (AID 1159517; calls by dose curve; further: nearly all actives have a fitted effect of over 50% in size; further: potency means the concentration at half of the fitted maximal effect)
# Summary of the method: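 After overnight attachment, ESRE-bla HeLa cells were treated with Tox21 library compounds for 5 hr. CellTiter-Glo luminescence, read 30 min post-addition at room temperature, reported viability.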
# [12] = qHTS assay to identify small molecule antagonists of the retinoid-related orphan receptor gamma (ROR-gamma) signaling pathway - cell viability counter screen (AID 1159520); further: nearly all actives have a fitted effect of over 50% in size; further: potency means the concentration at half of the fitted maximal effect
# Summary of the method: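 Cytotoxicity was read from cellular ATP (CellTiter-Glo luminescence) after 16 hr at 37 C with 1 uM doxycycline induction. The inducer was added 2 hr after compound transfer to Tet-on ROR gamma CHO cells.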
# [13] = target: Nuclear receptor ROR-gamma (Homo sapiens) (UniProt P51449); assay: qHTS assay to identify small molecule antagonists of the retinoid-related orphan receptor gamma (ROR-gamma) signaling pathway (AID 1159521; further: nearly all actives have a fitted effect of over 50% in size; further: potency means the concentration at half of the fitted maximal effect)
# Summary of the method: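 Cells were plated, rested 4 h at 37 C, exposed to compounds for 2 h, then given 1 uM final doxycycline hyclate to induce RORγ expression. After 16 h, ONE-Glo luminescence from the ROR response element reporter was measured.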
# [14] = target: Retinoic acid receptor RXR-alpha (Homo sapiens) (UniProt P19793); assay: qHTS assay to identify small molecule agonists of the RXR signaling pathway (AID 1159527; calls by dose curve; further: nearly all actives have a fitted effect of over 35% in size)
# Sequence of Retinoic acid receptor RXR-alpha (Homo sapiens) (P19793 whole entry, looked up): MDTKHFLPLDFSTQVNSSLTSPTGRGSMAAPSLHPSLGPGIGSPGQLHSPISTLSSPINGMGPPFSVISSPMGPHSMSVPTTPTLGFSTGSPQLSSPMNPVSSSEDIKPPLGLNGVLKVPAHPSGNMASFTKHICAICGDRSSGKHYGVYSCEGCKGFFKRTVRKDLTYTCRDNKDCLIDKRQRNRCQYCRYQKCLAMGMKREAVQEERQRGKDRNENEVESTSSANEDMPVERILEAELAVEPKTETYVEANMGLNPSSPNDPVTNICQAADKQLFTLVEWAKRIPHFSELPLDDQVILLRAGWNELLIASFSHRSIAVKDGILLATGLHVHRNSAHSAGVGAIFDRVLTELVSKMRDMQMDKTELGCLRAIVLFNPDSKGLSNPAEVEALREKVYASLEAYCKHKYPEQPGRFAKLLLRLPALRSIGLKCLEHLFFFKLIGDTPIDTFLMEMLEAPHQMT
# Summary of the method: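 Cells plated at 2,000/well, rested 5 hr at 37 C, pin-dosed with DMSO compound solutions, incubated 16 hr, then loaded with B/G FRET substrate for 2 hr at RT before dual-emission fluorescence reading.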
# [15] = target: Peroxisome proliferator-activated receptor delta (Homo sapiens) (UniProt Q03181); assay: qHTS assay to identify small molecule antagonists of the peroxisome proliferator-activated receptor delta (PPARd) signaling pathway (AID 743215; active means well fitted inhibition curve with a large enough effect in the signal ratio in the repeat runs, not every such curve was filed as active; the % refers to the signal ratio;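 further: cells stimulated with agonist L165041 at 300 nM final during compound exposure; series mostly up to about 62 µM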)
# Summary of the method: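 HEK293H GeneBLAzer PPARd UAS-bla reporter cells; cpd + L165041 300 nM final, 17 h 37 C; LiveBLAzer B/G FRET substrate 2 h RT; fluorescence intensity read-out. Antagonist mode.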
# [16] = target: Vitamin D3 receptor (Homo sapiens) (UniProt P11473); assay: qHTS assay to identify small molecule agonists of the vitamin D receptor (VDR) signaling pathway (AID 743222; calls by dose curve)
# Sequence of Vitamin D3 receptor (Homo sapiens) (P11473 whole entry, looked up): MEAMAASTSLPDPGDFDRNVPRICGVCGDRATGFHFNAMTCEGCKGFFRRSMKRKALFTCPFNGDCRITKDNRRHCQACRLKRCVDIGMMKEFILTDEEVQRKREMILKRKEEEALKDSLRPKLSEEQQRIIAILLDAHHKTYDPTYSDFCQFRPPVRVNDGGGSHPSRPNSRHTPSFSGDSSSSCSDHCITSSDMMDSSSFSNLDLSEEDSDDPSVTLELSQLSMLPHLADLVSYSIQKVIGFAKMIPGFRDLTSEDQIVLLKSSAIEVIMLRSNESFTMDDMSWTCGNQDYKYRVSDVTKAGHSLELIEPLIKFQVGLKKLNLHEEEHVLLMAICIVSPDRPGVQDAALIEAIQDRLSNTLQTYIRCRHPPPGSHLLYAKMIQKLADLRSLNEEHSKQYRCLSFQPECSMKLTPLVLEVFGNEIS
# Summary of the method: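 Beta-lactamase reporter readout (LiveBLAzer B/G FRET, 2 h RT) in VDR-bla cells after 16 h compound treatment at 37C, 5% CO2; cells pre-incubated 4 h before pin transfer of DMSO solutions.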
# [17] = target: Bile acid receptor (Homo sapiens) (UniProt Q96RI1); assay: qHTS assay to identify small molecule agonists of the farnesoid-X-receptor (FXR) signaling pathway (AID 743220; active means well fitted activation curve with a large enough effect in the signal ratio in the repeat runs, not every such curve was filed as active; the % refers to the signal ratio)
# Sequence of Bile acid receptor (Homo sapiens) (Q96RI1 whole entry, looked up): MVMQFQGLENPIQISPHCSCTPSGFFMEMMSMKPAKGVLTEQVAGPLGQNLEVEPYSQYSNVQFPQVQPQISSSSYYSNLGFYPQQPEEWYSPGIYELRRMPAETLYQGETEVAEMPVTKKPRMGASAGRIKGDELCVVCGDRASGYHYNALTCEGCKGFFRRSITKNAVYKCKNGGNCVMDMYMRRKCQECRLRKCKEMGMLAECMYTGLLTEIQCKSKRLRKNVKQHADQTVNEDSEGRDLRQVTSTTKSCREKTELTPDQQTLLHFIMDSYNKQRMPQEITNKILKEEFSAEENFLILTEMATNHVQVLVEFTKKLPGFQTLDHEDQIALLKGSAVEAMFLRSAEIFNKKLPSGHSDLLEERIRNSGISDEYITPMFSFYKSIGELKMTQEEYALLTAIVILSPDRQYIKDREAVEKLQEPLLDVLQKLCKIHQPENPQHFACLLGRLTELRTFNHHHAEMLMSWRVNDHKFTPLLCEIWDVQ
# Summary of the method: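 FXR-UAS-bla HEK 293T cells carrying a UAS-driven beta-lactamase reporter were plated for 5 h at 37C/5% CO2, then exposed to DMSO-dissolved Tox21 10K compounds for 16 h at 37C. A LiveBLAzer B/G FRET substrate was loaded for 2 h at room temperature before fluorescence reading.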
# [18] = target: Bile acid receptor (Homo sapiens) (UniProt Q96RI1); assay: qHTS assay to identify small molecule antagonists of the farnesoid-X-receptor (FXR) signaling pathway (AID 743217; active means well fitted inhibition curve with a large enough effect in the signal ratio in the repeat runs, not every such curve was filed as active; the % refers to the signal ratio)
# Summary of the method: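 Read-out: beta-lactamase FRET fluorescence (LiveBLAzer B/G substrate, 2 h, room temperature) in GeneBLAzer FXR-UAS-bla HEK 293T cells. Compounds were co-dosed with 50 uM chenodeoxycholic acid (final) and incubated 16 h at 37 °C.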
SMILES,Potency [1],Potency [2],Potency [3],Potency [4],Potency [5],Potency [6],Potency [7],Potency [8],Potency [9],Potency [10],Potency [11],Potency [12],Potency [13],outcome [14],Potency [15],Potency [16],outcome [17],Potency [18]
ClC1=C(Cl)[C@]2(Cl)[C@H]3[C@H]([C@H]4C=C[C@H]3C4)[C@@]1(Cl)C2(Cl)Cl,inactive,inactive,inactive,inactive,inactive,inactive,inactive,inactive,inactive,inactive,,,,,,,,
COc1cc(N)c(Cl)cc1C(=O)NC1CN2CCC1CC2 (stereo not drawn),,inactive,inactive,inactive,inactive,inactive,,inactive,inactive,inactive,inactive,inactive,inactive,inactive,,,,
Clc1ccc(COC(Cn2ccnc2)c2ccc(Cl)cc2Cl)cc1 (stereo not drawn),,40.7 µM (active) and 24.4 µM (active),,40.7 µM (active) and 17.3 µM (active) and 26.6 µM (active),20.4 µM (active) and 13.7 µM (active) and 26.6 µM (active),45.7 µM (active) and 48.8 µM (active),,54.7 µM (active) and 23.9 µM (active),,32.3 µM (active) and 38.7 µM (active),61.4 µM (active),45.3 µM (active) and 60.9 µM (active),45.3 µM (active) and 30.5 µM (active) and 23.7 µM (active),,,,,
O=[N+]([O-])c1c2ccccc2cc2ccccc12,,,,,,,,inactive,,,inactive,inactive,inactive,,,,,
Clc1ccc(C(Cl)(Cl)Cl)c(Cl)c1,inactive,inactive,inactive,inactive,,inactive,inactive,inactive,inactive,19.6 µM (active),,inactive,inactive,inactive,inactive,inactive,,
CCOC(=O)C1(c2ccccc2)CCN(CCC(C#N)(c2ccccc2)c2ccccc2)CC1,,inactive,inactive,inactive,inactive,inactive,,inactive,inactive,inactive,inactive,inactive,18.8 µM (active),,,,inactive,
CC1(C)CC/C(=C/c2ccc(Cl)cc2)C1(O)Cn1cncn1 (stereo not drawn),,,,inactive,54.6 µM (active),,inactive,,,inactive,,inactive,24.2 µM (active),,,,,
N#CCCSCCC#N,inactive,inactive,inactive,inactive,,inactive,inactive,,inactive,inactive,inactive,,,inactive,inactive,,,
CC(=O)O[C@H]1CC[C@@]2(C)C(=CC[C@@H]3[C@@H]2CC[C@]2(C)C(=O)CC[C@@H]32)C1,,inactive,inactive,inactive,inactive,inactive,inactive,,,,,inactive,48.6 µM (active),,,,,inactive
COc1cccc2c1C(=O)c1c(O)c3c(c(O)c1C2=O)C[C@@](O)(C(=O)CO)CC3OC1CC(N2CCOC(OC)C2)C(O)C(C)O1 (stereo partly drawn),inactive,inactive,inactive,inactive,,,,inactive,,inactive,0.952 µM (active),0.133 µM (active),0.298 µM (active),,,,,
CCN,,inactive,,inactive,,inactive,inactive,inactive,inactive,inactive,inactive,,,inactive,,,,
O=C(NC(=O)c1c(F)cccc1F)Nc1cc(Cl)c(OC(F)(F)C(F)F)c(Cl)c1,,inactive,inactive,inactive,inactive,inactive,,inactive,inactive,inactive,inactive,inactive,inactive,,inactive,,,
CC(C)CC(C)N (stereo not drawn),inactive,,inactive,inactive,inactive,inactive,inactive,inactive,inactive,inactive,,inactive,inactive,inactive,inactive,,,
CC(C)N1C(=O)N(c2ccccc2)CSC1=NC(C)(C)C,inactive,,,inactive,49 µM (active),,inactive,,,,inactive,,43.3 µM (active),,,inactive,,
ClC1=C(Cl)[C@]2(Cl)[C@@H]3[C@@H]4C[C@@H]([C@H]5O[C@@H]45)[C@@H]3[C@@]1(Cl)C2(Cl)Cl,,,,,30.6 µM (active),,,43.6 µM (active),,,54.9 µM (active),61.1 µM (active),19.3 µM (active),,,,,
Oc1ccc(I)cc1,,,,,,,,inactive,inactive,inactive,,inactive,inactive,inactive,,,,
COS(=O)(=O)c1ccc(C)cc1,,,,,,,,inactive,inactive,inactive,,inactive,inactive,inactive,,,,
[Cd+2].[Cl-].[Cl-],,7.83 µM (active) and 1.23 µM (active),11.1 µM (active) and 6.16 µM (active),12.4 µM (active) and 19.5 µM (active),1.75 µM (active) and 1.23 µM (active),8.78 µM (active) and 2.45 µM (active),,inactive,,17.5 µM (active) and 24.5 µM (active),inactive,27.5 µM (active),,,,,,
